Compounds without any hit were thinned out: in the full panel of roughly 83,000, 20% have a hit.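 The test compound was applied at a single concentration to cells in 96-well plates for 48 hours, and percent growth was recorded.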 Unmarked numbers belong to inactive results. The source made the active and inactive calls. How the source made its calls: active means growth percent below 10; inactive means the rest.

In one test the test system is HT29 colon. The test is described as follows: NCI-60 one-dose screen, 48 h (100 = growth as untreated, 0 = no growth, -100 = all killed). The following applies: 10 µM.
Take `O=S(=O)(NCCCNc1nccc(-c2c(-c3ccc(F)cc3)nc3sccn23)n1)c1ccc2ccccc2c1`: the growth was -7.72% (active).
Still for that read-out and setting: with `O=C(Nc1cccc(-n2cc(-c3ccncc3)c(-c3ccc(O)c(Cl)c3)n2)c1)c1ccc(Cl)c(Cl)c1` the figure was 69.8%; with `Cc1ccc(C)c(C(O)(c2cc(C)ccc2C)C2(O)CCCCC2)c1`, 90%; with `O=C(/C=C/c1cc2ccccc2[nH]c1=O)c1ccc2c(c1)OCO2`, 85.3%.
Take `O=C(Nc1cccc(-n2cc(-c3ccncc3)c(-c3ccc(O)c(Cl)c3)n2)c1)Nc1ccc(Cl)c(Cl)c1`: the growth was 37.8%.
On the same count and under the same terms, the same measure for `O=C(Nc1ccc(OS(=O)(=O)c2ccccc2)cc1)C12CC3CC(CC(C3)C1)C2`: -19.9% (active); for `COc1ccc(-c2nn(-c3cccc(NC(=O)Nc4ccc(Cl)c(C(F)(F)F)c4)c3)cc2-c2ccncc2)cc1Cl`: 2.78% (active); for `COc1ccc(-c2nn(-c3cccc(NC(=O)c4ccc(Cl)c(Cl)c4)c3)cc2-c2ccncc2)cc1Cl`: 78.2%.
The same measure, in the same setting: the same measure for `CCOC(=O)CCC(NC(=O)c1ccc(N)cc1)C(=O)OCC` (stereo not drawn): 99.4%.
The same measure, in the same setting: the same measure for `O=C(Nc1ccccc1)Nc1cccc(-n2cc(-c3ccncc3)c(-c3ccc(O)c(Cl)c3)n2)c1`: 64.7%; for `O=S(=O)(NCCNc1nccc(-c2c(-c3ccc(F)cc3)nc3sccn23)n1)c1ccc2ccccc2c1`: 44.9%; for `O=C(Nc1cccc(-n2cc(-c3ccncc3)c(-c3ccc(O)c(Cl)c3)n2)c1)c1cc(C(F)(F)F)cc(C(F)(F)F)c1`: 48.2%.
For `O=C(N/N=C/c1cc2ccccc2c2ccccc12)c1cc(O)c(O)c(O)c1`, the growth is 94.8%.
Regarding `COc1ccc(-c2nn(-c3cccc(NC(=O)c4cc(C(F)(F)F)cc(C(F)(F)F)c4)c3)cc2-c2ccncc2)cc1Cl`, the growth is 61%.
Consider `O=S(=O)(NCCCNc1nccc(-c2c(-c3ccc(F)cc3)nc3sccn23)n1)c1ccc(F)cc1`, for which the growth is 3.28% (active).
On the same count and under the same terms, the same measure for `COc1ccc(-c2nn(-c3cccc(NC(=O)c4ccc(N5CCOCC5)c(C(F)(F)F)c4)c3)cc2-c2ccncc2)cc1Cl`: 11.2%; for `CCCCCCN1CCN(Cc2ccc(N(CC)CC)cc2)C(=O)C1=O`: 2.25% (active).
On the same count and under the same terms, with `COc1ccc(Oc2nc(NC3CCCC3)nc(Sc3ccc(OC)cc3)n2)cc1` the figure was 43.7%.
Still for that read-out and setting: the same measure for `COc1ccc(-c2nn(-c3cccc(NC(=O)Nc4cccc(C(F)(F)F)c4)c3)cc2-c2ccncc2)cc1Cl`: 2.94% (active).
On to `COc1ccc(-c2nn(-c3cccc(NC(=O)Nc4ccccc4)c3)cc2-c2ccncc2)cc1Cl`, for which the growth is -69.6% (active).
Still for that read-out and setting: with `CCOC(=O)c1ccoc1` the figure was 95.1%.
On the same count and under the same terms, with `COc1ccc(/C=C/C(C)=N/OCC(=O)O)cc1` the figure was 105%; with `CN(C)Cc1cn(-c2ncc(-c3ccc(C(F)(F)F)cc3)c(NC3CCCCCC3)n2)nn1`, 31%; with `COc1cccc(C(=O)Nc2ccc(CN3CCc4nc5cc(OC)c(OC)cc5cc43)cc2)c1`, 16.2%.
The same measure, in the same setting: with `O=[N+]([O-])c1cccc(-c2ncc(-c3ccc(Cl)cc3Cl)[nH]2)c1` the figure was -65.2% (active).
Regarding `CCN(CC)CCSCCN(CC)CC`, the growth was 104%.
As to `COc1ccc([N+](=O)[O-])c(C(=O)O)c1`, the growth was 102%.
Still for that read-out and setting: the same measure for `CNc1ncc(-c2ccc(C(F)(F)F)cc2)c(NC2CCCCCC2)n1`: 56.8%; for `CN(C)c1ccc(/C=C/C=N/NC(=O)c2cc(O)c(O)c(O)c2)cc1`: 111%; for `O=C(Nc1cccc(-n2cc(-c3ccncc3)c(-c3ccc(O)c(Cl)c3)n2)c1)c1ccc(N2CCOCC2)c(C(F)(F)F)c1`: 12.4%.
The same measure, in the same setting: with `Cc1ccc(CC#N)cc1C` the figure was 110%.
Same read-out and setting: the same measure for `O=c1oc2cc(OS(=O)(=O)c3ccccc3)ccc2c2c1CCCCC2`: 10%; for `CCOC(=O)C(NC(=O)C(Cl)Cl)C(O)c1ccccc1` (stereo not drawn): 107%.
With `C/C(N)=C(\C#N)C(=O)c1ccccc1`, the growth was 105%.
Regarding `Nc1ncnc2[nH]c(=O)[nH]c12`, the growth was 105%.
The same measure, in the same setting: with `COc1ccc(-c2nn(-c3cccc(NC(=O)c4cccc(C(F)(F)F)c4)c3)cc2-c2ccncc2)cc1Cl` the figure was 8.18% (active); with `O=C1CC[C@@H]2CCCC[C@@H]2C1`, 107%.
Still for that read-out and setting: the same measure for `Cc1ccc(S(=O)(=O)OCCN(CCOS(=O)(=O)c2ccc(C)cc2)c2c[nH]c(=O)[nH]c2=O)cc1`: 99.7%.
`FC(F)(F)c1ccc(-c2cnc(-n3cc(COCCN4CCCCC4)nn3)nc2NC2CCCCCC2)cc1`: the growth is -73.1% (active).

The subject of the next test is SNB-75 CNS. The test is described as above. Particulars: 10 µM.
`O=S(=O)(NCCCNc1nccc(-c2c(-c3ccc(F)cc3)nc3sccn23)n1)c1ccc2ccccc2c1`: the growth is 50.1%.
The same measure, in the same setting: with `O=C(Nc1cccc(-n2cc(-c3ccncc3)c(-c3ccc(O)c(Cl)c3)n2)c1)c1ccc(Cl)c(Cl)c1` the figure was 38.5%.
For the compound `Cc1ccc(C)c(C(O)(c2cc(C)ccc2C)C2(O)CCCCC2)c1`, the growth was 95.9%.
On the same count and under the same terms, with `O=C(/C=C/c1cc2ccccc2[nH]c1=O)c1ccc2c(c1)OCO2` the figure was 86.7%; with `O=C(Nc1cccc(-n2cc(-c3ccncc3)c(-c3ccc(O)c(Cl)c3)n2)c1)Nc1ccc(Cl)c(Cl)c1`, 7.7% (active); with `O=C(Nc1ccc(OS(=O)(=O)c2ccccc2)cc1)C12CC3CC(CC(C3)C1)C2`, 56.4%.
For `COc1ccc(-c2nn(-c3cccc(NC(=O)Nc4ccc(Cl)c(C(F)(F)F)c4)c3)cc2-c2ccncc2)cc1Cl`, the growth was 25.6%.
`COc1ccc(-c2nn(-c3cccc(NC(=O)c4ccc(Cl)c(Cl)c4)c3)cc2-c2ccncc2)cc1Cl`: the growth was 74.8%.
For the compound `CCOC(=O)CCC(NC(=O)c1ccc(N)cc1)C(=O)OCC` (stereo not drawn), the growth is 113%.
On the same count and under the same terms, with `O=C(Nc1ccccc1)Nc1cccc(-n2cc(-c3ccncc3)c(-c3ccc(O)c(Cl)c3)n2)c1` the figure was 48.3%; with `O=S(=O)(NCCNc1nccc(-c2c(-c3ccc(F)cc3)nc3sccn23)n1)c1ccc2ccccc2c1`, 79.3%.
For `O=C(Nc1cccc(-n2cc(-c3ccncc3)c(-c3ccc(O)c(Cl)c3)n2)c1)c1cc(C(F)(F)F)cc(C(F)(F)F)c1`, the growth is 59.4%.
On to `O=C(N/N=C/c1cc2ccccc2c2ccccc12)c1cc(O)c(O)c(O)c1`, for which the growth is 56.4%.
As for `COc1ccc(-c2nn(-c3cccc(NC(=O)c4cc(C(F)(F)F)cc(C(F)(F)F)c4)c3)cc2-c2ccncc2)cc1Cl`, the growth is 60.9%.
Still for that read-out and setting: with `O=S(=O)(NCCCNc1nccc(-c2c(-c3ccc(F)cc3)nc3sccn23)n1)c1ccc(F)cc1` the figure was 40.7%.
Still for that read-out and setting: the same measure for `COc1ccc(-c2nn(-c3cccc(NC(=O)c4ccc(N5CCOCC5)c(C(F)(F)F)c4)c3)cc2-c2ccncc2)cc1Cl`: 47%.
Same read-out and setting: with `CCCCCCN1CCN(Cc2ccc(N(CC)CC)cc2)C(=O)C1=O` the figure was 14%; with `COc1ccc(Oc2nc(NC3CCCC3)nc(Sc3ccc(OC)cc3)n2)cc1`, 75.3%.
With `COc1ccc(-c2nn(-c3cccc(NC(=O)Nc4cccc(C(F)(F)F)c4)c3)cc2-c2ccncc2)cc1Cl`, the growth is 21.5%.
Take `COc1ccc(-c2nn(-c3cccc(NC(=O)Nc4ccccc4)c3)cc2-c2ccncc2)cc1Cl`: the growth is 27.5%.
Take `CCOC(=O)c1ccoc1`: the growth is 94.4%.
On to `COc1ccc(/C=C/C(C)=N/OCC(=O)O)cc1`, for which the growth was 100%.
As for `CN(C)Cc1cn(-c2ncc(-c3ccc(C(F)(F)F)cc3)c(NC3CCCCCC3)n2)nn1`, the growth was 72.9%.
Same read-out and setting: the same measure for `COc1cccc(C(=O)Nc2ccc(CN3CCc4nc5cc(OC)c(OC)cc5cc43)cc2)c1`: 49.2%; for `O=[N+]([O-])c1cccc(-c2ncc(-c3ccc(Cl)cc3Cl)[nH]2)c1`: 90.6%; for `CCN(CC)CCSCCN(CC)CC`: 96.3%.
Take `COc1ccc([N+](=O)[O-])c(C(=O)O)c1`: the growth is 100%.
For the compound `CNc1ncc(-c2ccc(C(F)(F)F)cc2)c(NC2CCCCCC2)n1`, the growth is 90.9%.
Turning to `CN(C)c1ccc(/C=C/C=N/NC(=O)c2cc(O)c(O)c(O)c2)cc1`, the growth was 81.3%.
Same read-out and setting: the same measure for `O=C(Nc1cccc(-n2cc(-c3ccncc3)c(-c3ccc(O)c(Cl)c3)n2)c1)c1ccc(N2CCOCC2)c(C(F)(F)F)c1`: 33.5%; for `Cc1ccc(CC#N)cc1C`: 101%; for `O=c1oc2cc(OS(=O)(=O)c3ccccc3)ccc2c2c1CCCCC2`: 69.5%.
Same read-out and setting: the same measure for `CCOC(=O)C(NC(=O)C(Cl)Cl)C(O)c1ccccc1` (stereo not drawn): 91.3%; for `C/C(N)=C(\C#N)C(=O)c1ccccc1`: 93.1%; for `Nc1ncnc2[nH]c(=O)[nH]c12`: 84.6%.
Same read-out and setting: with `COc1ccc(-c2nn(-c3cccc(NC(=O)c4cccc(C(F)(F)F)c4)c3)cc2-c2ccncc2)cc1Cl` the figure was 6.59% (active); with `O=C1CC[C@@H]2CCCC[C@@H]2C1`, 95.2%.
On to `Cc1ccc(S(=O)(=O)OCCN(CCOS(=O)(=O)c2ccc(C)cc2)c2c[nH]c(=O)[nH]c2=O)cc1`, for which the growth is 92.2%.
With `FC(F)(F)c1ccc(-c2cnc(-n3cc(COCCN4CCCCC4)nn3)nc2NC2CCCCCC2)cc1`, the growth is 11.5%.
